# Screening data: PubChem BioAssay, several laboratories
# cardiac RTF act: cardiac RTF calcium sensitization; actives 0.24% (n = 340,000); activation, % at 7.2 µM; IANBD-labeled TnC RTF fluorescence at EC20 calcium; 0% EC20 calcium, 100% full calcium; AID 493008;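 active = activation above the mean over all tested compounds plus 3 SD, cut at about 30% in these data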;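 note: rise in fluorescence read as greater calcium sensitivity of cardiac thin filaments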
# CRFBP-R2 agonist: agonists of human CRF-binding protein/CRF-R2 receptor complex; HEK293 CRF-R2/CRF-BP, calcium dye fluorescence (FLIPR); percent of saturating CRF peptide response; activation, % at 13.2 µM; actives 0.46% (n = 350,000); AID 588473;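 active = activation of at least 50%, plus an integration ratio under a set limit after plate pattern correction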;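 note: plate controls were neutral control wells without compound for no effect and CRF at EC100 for full effect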
# RTF Ca sens inh: cardiac RTF calcium desensitization | P19429+P45379 | IANBD-labeled cardiac RTF, Ca2+ fluorescence | inhibition, % at 7.15 µM | actives 0.12% (n = 340,000) | AID 493244;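 active = inhibition above the mean inhibition of all tested compounds plus 3 SD, cut at about 17% in these data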;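 note: assay run at fixed EC70 calcium of 1.6 mM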
# LANA DNA inh: inhibitors of KSHV LANA C-terminal domain DNA binding; MBP-C-LANA/FAM-LBS DNA binding, fluorescence polarization; inhibition, % at 9 µM; actives 0.078% (n = 340,000);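 active = highest replicate inhibition at or above 60% at 9 µM, even if other replicates fall short; inactive = all replicates below 60% inhibition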;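 note: 0% = neutral control wells and 100% = 4 µM acridine orange control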
# Keap1 Nrf2 FP: disrupts human Keap1 binding to Nrf2 peptide; Keap1 Kelch-Nrf2 peptide fluorescence polarization, 1536-well; inhibition, % at 9.4 µM; actives 0.15% (n = 340,000); in the data active = inhibition above about 12%;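 note: human Keap1 Kelch domain with fluorescein labeled Nrf2 9mer peptide probe; 0% = neutral control wells and 100% = peptide positive control; higher means more block of Keap1 binding to Nrf2 peptide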
# Target sequence (Q14145 whole entry, looked up, the tested form may be a part): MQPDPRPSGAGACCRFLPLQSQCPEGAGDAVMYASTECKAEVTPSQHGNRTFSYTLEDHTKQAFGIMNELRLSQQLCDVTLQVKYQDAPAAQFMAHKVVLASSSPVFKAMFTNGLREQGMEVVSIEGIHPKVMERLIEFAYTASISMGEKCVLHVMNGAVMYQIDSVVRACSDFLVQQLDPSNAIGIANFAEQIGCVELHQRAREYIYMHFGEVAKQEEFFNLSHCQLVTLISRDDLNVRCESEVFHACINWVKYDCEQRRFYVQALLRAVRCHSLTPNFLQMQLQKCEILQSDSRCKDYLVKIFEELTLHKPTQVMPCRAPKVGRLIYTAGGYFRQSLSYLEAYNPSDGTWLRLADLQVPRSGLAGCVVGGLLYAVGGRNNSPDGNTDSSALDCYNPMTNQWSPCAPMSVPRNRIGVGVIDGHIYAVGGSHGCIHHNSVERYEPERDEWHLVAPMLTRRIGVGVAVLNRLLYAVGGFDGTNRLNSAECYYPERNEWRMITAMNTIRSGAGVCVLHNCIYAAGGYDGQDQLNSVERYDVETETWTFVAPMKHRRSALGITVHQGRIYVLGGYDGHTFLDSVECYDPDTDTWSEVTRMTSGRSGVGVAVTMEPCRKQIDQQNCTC
# CRFBP-R2 block: blocks CRF-induced signaling of the CRF-BP/CRF-R2 complex; HEK293 CRF-R2/CRF-BP, CRF-induced calcium fluorescence; inhibition, % at 11.8 µM; actives 0.59% (n = 350,000); AID 588475;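 active = inhibition of the ligand-induced calcium signal above about 50% at the single tested concentration, limit read from the data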
# * = called active by the depositor; i = inactive; nt = no result shown; + = active, no number. Hits are enriched below; roughly 1.3% of the tested compounds scored in any of these assays.
SMILES,cardiac RTF act,CRFBP-R2 agonist,RTF Ca sens inh,LANA DNA inh,Keap1 Nrf2 FP,CRFBP-R2 block
COc1ccc2c(c1)OC[C@H]1[C@H]2N2C(=O)c3cc(OC)c(OC)cc3NC(=O)[C@@]2(C)[C@H]1c1ccccc1,-4,8,7,-1,0,65*
CCCC(=O)OCCNc1cc(Sc2nc3ccccc3[nH]2)c2nonc2c1[N+](=O)[O-],5,-3,5,0,-1,91*
Cc1ccc(CNC(=O)CN2CCN(c3ccc(F)cc3)CC2)cc1,1,0,-1,-2,-1,2
COCC1CCN(Cc2nc(-c3ccc4c(c3)OCO4)no2)C1 (centres undefined),6,203*,-12,0,-2,-163
COc1ccnc2c1c(=O)n(Cc1ccccc1Cl)c(=O)n2C,-6,0,4,0,6,-9
CCC(C(=O)NCCN1CCOCC1)n1c2ccccc2c2nc(=O)cc(C)n21 (centres undefined),-1,1,0,3,1,52*
CSc1ccccc1NC(=O)Nc1cccc(Cl)c1,-4,-1,-5,2,1,5
COc1ccccc1C(=O)NNC(=S)NC(=O)c1sc2ccccc2c1Cl,3,170*,-5,3,-3,-94
COc1ccccc1C(=O)Nc1nnc(S(=O)(=O)N2CCC(C)CC2)s1,-1,0,-2,0,2,-14
COc1cc(NC(=S)NCc2ccco2)cc(OC)c1,-11,-4,7,-1,0,96*
COc1ccc(OC)c(/C=C2\SC(=S)N(Cc3cccnc3)C2=O)c1,9,136*,-15,2,5,-183
Cc1ccc(C(=O)NN2C(=O)CSC2=S)cc1,3,-1,-4,3,-3,-1
Cc1sc2nc(CN(Cc3cccs3)C(=O)NC3CCCCC3)[nH]c(=O)c2c1C,-6,0,-11,0,-2,52*
CC1CN(S(=O)(=O)c2cccc(C(=O)Nc3ccc(N4CCCCC4)cc3)c2)CC(C)O1 (centres undefined),nt,-1,nt,nt,nt,12
COc1cc(CCc2ccccc2)c(C(=O)O)c(O)c1C/C=C(/C)CCC=C(C)C,-5,24,-3,5,3,72*
O=C(NCCO)c1ccc2nc(-c3ccco3)c(-c3ccco3)nc2c1,-11,1,3,34,-3,-6
COc1ccc(OC)c(CN2CCN(S(=O)(=O)c3ccc(NC(C)=O)cc3)CC2)c1,-3,-7,-5,-1,-2,53*
COc1ccc(NC(=S)N2CCC(N(C)CCN3CCOCC3)CC2)cc1Cl,1,-8,-15,-1,-1,52*
CCOc1ccc(CCNC(=O)c2nn(C)c3c2CS(=O)(=O)c2ccccc2-3)cc1OCC,3,0,-9,2,0,5
Cc1cc(C)c(S(=O)(=O)ON2C(=O)c3ccccc3C2=O)cc1C,5,3,-5,-1,-12,12
CCCn1c(=N)c(S(=O)(=O)c2ccccc2)cc2c(=O)n3ccccc3nc21,1,-4,-3,9,4,110*
Cc1ccn(C(=O)c2ccc(NC(=O)C3CCCCC3)cc2)n1,1,-4,-2,16,1,54*
O=[n+]1c2c(n([O-])c3cc(F)c(N4CCCC4)cc31)CCC2,53*,47,-87,38,-11,-35
CCOC(=O)C1CCN(c2ncnc3c2nnn3Cc2ccccc2Cl)CC1,-7,-1,3,0,3,59*
Cc1nn(C(=O)c2cccnc2)c(C)c1Sc1ccc(Br)cc1,4,-2,14,-1,-2,-28
SMILES,cardiac RTF act,CRFBP-R2 agonist,RTF Ca sens inh,LANA DNA inh,Keap1 Nrf2 FP,CRFBP-R2 block
Nc1c(C=C2C=CC(=O)C=C2)c(=O)nc2sc(CC(=O)N3CCOCC3)nn12,5,0,2,15,-2,8
Cc1ccc(S(=O)(=O)Nc2nc(-c3ccccc3)cs2)cc1,2,0,1,0,0,6
CCCCCCc1cc2cc(-c3nnc(-c4cc(OC)c(OC)c(OC)c4)o3)c(=O)oc2cc1O,nt,99*,nt,nt,nt,-41
COc1ccccc1NS(=O)(=O)c1cc(C(=O)NCCC(C)C)ccc1F,-1,85*,-2,-1,1,-87
CCOC(=O)C(NC(=O)CC(C)C)(Nc1sc(C)c(CC)c1C#N)C(F)(F)F (centres undefined),5,2,-8,2,4,51*
COCCCNC(=O)c1ccccc1Oc1ccccc1,-3,0,-5,0,-2,-9
C/C=C/C(=O)OCC(=O)Nc1cccc(Br)c1,0,-1,8,0,2,-3
O=C(Oc1c(-c2ccccc2)c(=O)n2c3c(cccc13)CC2)c1ccco1,nt,0,nt,-1,2,17
COc1ccc(-c2cccc(C3CC=CC4C3C(=O)N(Cc3ccccc3)C4c3ccc(C(F)(F)F)cc3)c2)cc1 (centres undefined),-5,3,-3,2,4,-1
Cc1cc(C(=O)CSc2nnnn2C)c(C)n1C1CC1,6,0,-3,0,-3,-2
Nc1ccc2nc(-c3ccccc3)cnc2c1,27,66*,-37,22,9,-53
Cc1c2cnn(CC(=O)NC3CCCC3)c(=O)c2c(C)n1Cc1ccccc1,0,-1,4,1,0,111*
O=[N+]([O-])c1ccc(N(c2ccccc2)c2ccccc2)cc1,22,54*,-24,0,-10,-38
CC(C)C[C@H]1CN=C(Nc2ccccc2)N1CCc1ccc(F)cc1,2,110*,3,4,2,13
Cc1ccc(S(=O)(=O)N(Cc2ccccc2)c2ccccc2C(=O)Nc2ccccc2C(=O)NCc2ccco2)cc1,4,19,-4,0,-2,6
O=C1Nc2ccccc2/C1=C/c1cccnc1,7,-2,-3,4,-11,11
Nc1c(/C=C2\C=Nc3ccccc32)c(=O)nc2sc(CC(=O)N3CCOCC3)nn12,-6,1,1,2,-6,0
Cc1nn(C)c(C)c1NC(=O)c1cc2nc(-c3ccco3)cc(C(F)(F)F)n2n1,7,-3,-4,0,2,134*
CCN(CC)S(=O)(=O)c1ccc(N2CCCCC2)c(NC(=O)/C(C#N)=C/c2ccc(OC)cc2)c1,2,2,1,-1,0,14
O=C(CCN1C(=O)/C(=C\c2cccc(Br)c2)SC1=S)N1CCOCC1,-3,0,0,0,-1,64*
O=C1/C(=C\c2c(NCCOCCO)nc3ccccn3c2=O)SC(=S)N1Cc1ccco1,40*,102*,-59,0,0,-97
Cc1cc(/C=C2\SC(=S)N(C)C2=O)c(C)n1-c1cccc(O)c1,11,11,-27,-1,-3,-4
COc1ccc(C(C)C)cc1S(=O)(=O)N1CCC(C(=O)NCC2CCCO2)CC1 (centres undefined),0,0,-4,0,4,-7
COC(=O)Nc1nc(C)c(C(=O)N(C)C)s1,-6,-2,-2,2,-2,9
